# Data: PubChem BioAssay
# Values joined by “and” are separate entries in the source; they are usually repeats but may differ in a detail not shown here. Equal values may be shown once. Results filed as inconclusive are left out. Active and inactive are the calls of the source. Unless noted, cut-off not given; nearly all actives show AC50 up to about 26 µM.
# Assays:
# [1] = viability loss in pontine glioma line – cell-based, SU-DIPG-XXV, MIPE5.0, CellTiter-Glo, qHTS, dose response (AID 1347065); conditions: CellTiter-Glo ATP luminescence;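 further: cells exposed to compound for 48 hours before ATP readout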
# [2] = JHH-DIPG-1 glioma cell viability, MIPE5.0 library, CellTiter-Glo luminescence, qHTS (AID 1347067); conditions: JHH-DIPG-1 glioma viability, CellTiter-Glo ATP luminescence;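 further: cells exposed to compound for 48 hours before readout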
# [3] = SU-DIPG-XXV glioma cell viability, MIPE5.0 library, qHTS (AID 1347068; cut-off not given, nearly all actives have IC50 up to about 30 µM;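 on IC50: cells exposed to compound for 48 hours before viability readout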)
# [4] = LFS_MB_P medulloblastoma growth inhibition, cell-based, chromothripsis tumors, cisplatin or BGB combos (AID 1671449; in the data active means inhibition above about 80%;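 further: cells exposed for 96 hours; 0% = vehicle DMSO and 100% = killing by high DMSO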); conditions: LFS_MB_P medulloblastoma cells
# [5] = HDN33 neuroblastoma growth inhibition, cell-based, chromothripsis tumors, cisplatin or BGB combos (AID 1671450; in the data active means inhibition above about 80%;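 further: cells exposed to compound for four days; 0% = vehicle DMSO and 100% = cell killing by high DMSO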); conditions: HDN33 neuroblastoma cells, stronger effect = higher value
# [6] = ICB984 medulloblastoma cell growth inhibition, synergistic combos for chromothripsis tumors, cisplatin or BGB combos (AID 1671451; call rule not given here;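 further: cells exposed for 96 hours before readout; 0% = vehicle DMSO and 100% = killing by high DMSO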); conditions: ICB984 medulloblastoma cells, drug combinations, stronger effect = higher value
# [7] = LFS_MB_1R medulloblastoma cell growth inhibition, synergistic combos for chromothripsis tumors, cisplatin or BGB combos (AID 1671452; in the data active means inhibition above about 80%;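 further: cells exposed for 96 hours before readout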); conditions: LFS_MB_1R medulloblastoma cells, stronger effect = higher value
# [8] = HTB85 osteosarcoma cell growth inhibition, synergistic combos for chromothripsis tumors, BGB or cisplatin IC20 combos (AID 1671453; in the data active means inhibition above about 80%;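 further: cells exposed for 96 hours before readout; 0% = vehicle DMSO and 100% = high DMSO killing control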); conditions: HTB85 osteosarcoma cells, drug combinations, stronger effect = higher value
# [9] = CRL2098 osteosarcoma cell growth inhibition, synergistic combos for chromothripsis tumors, BGB or cisplatin IC20 combos (AID 1671454; in the data active means inhibition above about 80%;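 further: cells exposed for 96 h before readout; 0% = vehicle DMSO and 100% = killing by high DMSO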); conditions: CRL2098 osteosarcoma cells, drug combinations, stronger effect = higher value
# [10] = HD-MB03 medulloblastoma cell growth inhibition, synergistic combos for chromothripsis tumors, BGB or cisplatin IC20 combos (AID 1671455; in the data active means inhibition above about 83%;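 further: 0% = vehicle DMSO and 100% = high DMSO as cytotoxic control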); conditions: HD-MB03 medulloblastoma cells, stronger effect = higher value
# [11] = UWB1.289 ovarian carcinoma cell growth inhibition, synergistic combos for chromothripsis tumors, BGB or cisplatin combos (AID 1671456; in the data active means inhibition above about 80%;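 further: cells exposed to compound for four days; 0% = vehicle DMSO and 100% = killing by high DMSO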); conditions: UWB1.289 ovarian carcinoma cells, stronger effect = higher value
# [12] = LFS_MB_2R medulloblastoma cell growth inhibition, synergistic combos for chromothripsis tumors, cisplatin combos (AID 1671457; in the data active means inhibition above about 80%;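 further: cells exposed to compound for four days before readout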); conditions: LFS_MB_2R medulloblastoma cells, stronger effect = higher value
# [13] = MDA-MB-436 breast carcinoma cell growth inhibition, synergistic combos for chromothripsis tumors, BGB or cisplatin combos (AID 1671458; call rule not given here;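 further: cells exposed for 96 hours; 0% = vehicle DMSO and 100% = killing by high DMSO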); conditions: MDA-MB-436 breast carcinoma growth inhibition, drug combinations, stronger effect = higher value
# [14] = UWB1.289_BRCA1 ovarian cancer growth, cell-based, BGB or cisplatin combinations (AID 1671459; in the data active means inhibition above about 80%); conditions: UWB1.289 BRCA1 ovarian carcinoma, drug combinations, stronger effect = higher value
# [15] = human astrocyte viability loss, single and combined drugs, cytotoxicity control for chromothriptic childhood tumor combination screen, cell-based, BGB or cisplatin IC20 combos (AID 1671460; in the data active means inhibition above about 80%;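 further: cells exposed to compounds for 96 hours before viability readout; 0% = vehicle and 100% = killing control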); conditions: Human astrocytes, drug combinations, stronger effect = higher value
# [16] = growth inhibition of BT084 medulloblastoma cells, cell-based, ICGC_MB145, cisplatin and BGB IC40 combos (AID 1671461; in the data active means inhibition above about 80%;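 further: cells exposed to drugs for 96 hours; 0% = vehicle DMSO and 100% = high DMSO full killing control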); conditions: drug combinations, stronger effect = higher value
# [17] = growth inhibition of RCMB18 medulloblastoma cells, cell-based, cisplatin and BGB IC40 combos (AID 1671462; in the data active means inhibition above about 80%;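 further: cells exposed to compound for four days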); conditions: stronger effect = higher value
# [18] = growth inhibition of CRL1545 osteosarcoma cells, cell-based, cisplatin and BGB IC20 combos (AID 1671464; in the data active means inhibition above about 80%;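 further: cells exposed to compound for 96 hours before readout; 0% = vehicle DMSO and 100% = high DMSO killing control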); conditions: stronger effect = higher value
# [19] = measured here: combination with BGB IC40, at 0.05 µM
# [20] = measured here: with BGB IC20 combination, at 0.5 µM
# [21] = measured here: with cisplatin IC20 combination, at 0.5 µM
# [22] = measured here: combination with cisplatin, at 0.5 µM
# [23] = measured here: combination with cisplatin, at 5 µM
structure (smiles),measurement,setting,value
Cc1ccc(NC(=O)c2ccc(CN3CCNCC3)cc2)cc1Nc1nccc(-c2cccnc2)n1,AC50,[1],23.5 µM (active)
same,outcome,[2],inactive
same,outcome,[3],inactive
CCCN(CCC)C(=O)C1=Cc2ccc(-c3ccc(C(=O)N4CCCC4)cc3)cc2N=C(N)C1,AC50,[1],20.9 µM (active)
same,AC50,[2],23.5 µM (active)
same,outcome,[3],inactive
CN1CCN(CCCNc2ncc(Cl)c(-c3cc4c(C(=O)NC5CC5)cccc4s3)n2)CC1,AC50,[1],23.5 µM (active)
same,outcome,[3],inactive
COc1ccc(CNC(=O)c2cc(-c3cncc(Cl)c3)cnc2-c2ccccn2)nc1OC,outcome,[1],inactive
same,outcome,[2],inactive
same,outcome,[3],inactive
CC(C)(O)CNc1nc(Nc2ccnc(C(F)(F)F)c2)nc(-c2cccc(C(F)(F)F)n2)n1,AC50,[1],14.8 µM (active)
same,outcome,[3],inactive
COC(=O)C1C2CC3c4[nH]c5cc(OC)ccc5c4CCN3CC2CC(OC(=O)c2cc(OC)c(OC)c(OC)c2)C1OC (stereo not drawn),AC50,[1],20.9 µM (active)
same,AC50,[2],23.5 µM (active)
same,outcome,[3],inactive
Cc1nc(-c2cccnc2)sc1C(=O)Nc1ccccc1-c1cn2c(CN3CCOCC3)csc2n1,outcome,[1],inactive
same,outcome,[3],inactive
CCc1cc2c(cc1N1CCC(N3CCOCC3)CC1)C(C)(C)c1[nH]c3cc(C#N)ccc3c1C2=O,AC50,[1],2.04 µM (active)
same,outcome,[3],inactive
CC1CCC(n2c3cnccc3c3cnc(Nc4ccc5c(n4)CCN(C(=O)CO)C5)nc32)CC1 (stereo not drawn),outcome,[1],inactive
same,outcome,[2],inactive
same,outcome,[3],inactive
COC(=O)/C=C/C(=O)N(O)CCCCNCc1ccc(COC(=O)Nc2cccc3ccccc23)cc1,AC50,[1],20.9 µM (active)
same,AC50,[2],18.6 µM (active)
CN1CC[C@@H](c2c(O)cc(O)c3c(=O)cc(-c4ccc(C(F)(F)F)cc4Cl)oc23)[C@@H]1CO,AC50,[1],23.5 µM (active)
same,outcome,[2],inactive
CNC(=O)Cn1cc(-c2ccc3c(c2)C(F)CC32NC(=O)N(CC(=O)N(Cc3ccc(F)cc3)C(C)C(F)(F)F)C2=O)cn1 (stereo not drawn),outcome,[1],inactive
same,outcome,[2],inactive
same,outcome,[3],inactive
CCC(CC)C(c1ccc(Nc2nc3ccccc3s2)cc1)n1cncn1 (stereo not drawn),AC50,[1],18.6 µM (active)
same,IC50,[3],20.9 µM (active)
CN1CCN(C(=O)c2ccc3cc(CCNc4ncnc5ccc(C#N)cc45)ccc3c2)CC1,AC50,[1],23.5 µM (active)
same,AC50,[2],20.9 µM (active)
Cn1ncc2cc(-c3cnc(N)c(Cl)c3N3CCC4(CCNC4=O)CC3)ccc21,AC50,[1],20.9 µM (active)
same,outcome,[2],inactive
Cc1nc(C)c(CN2CCN(C(c3ccc(F)cc3)c3ccc(F)cc3)CC2)nc1C,AC50,[1],23.5 µM (active)
same,outcome,[2],inactive
same,outcome,[3],inactive
CCNCc1nc2c(N)nc3ccccc3c2n1CC(C)(C)O,outcome,[1],inactive
same,outcome,[2],inactive
same,outcome,[3],inactive
Nc1ccc(F)cc1NC(=O)c1ccc(CNC(=O)/C=C/c2cccnc2)cc1,AC50,[1],5.9 µM (active)
same,AC50,[2],9.34 µM (active)
same,IC50,[3],16.6 µM (active)
same,inhibition,"[4]; at 0.5 µM, stronger effect = higher value",-9.27% (inactive) and 17.5% (inactive)
same,inhibition,"[4]; measured here: combination with BGB IC20, at 0.005 µM",-31.2% and 6.89%
same,inhibition,"[4]; measured here: combination with BGB IC40, at 0.005 µM",-55.6% and -31.5%
same,inhibition,[4]; [19],-32.7% and -5.83%
same,inhibition,"[4]; measured here: combination with cisplatin, at 0.5 µM, stronger effect = higher value",16% and 62.9%
same,inhibition,"[4]; measured here: combination with cisplatin, at 5 µM, stronger effect = higher value",108% and 116%
same,inhibition,"[5]; BGB combo, at 5 µM",80.7%
same,inhibition,[5]; at 0.5 µM,12.4% (inactive) and 12.7% (inactive)
same,inhibition,"[5]; cisplatin combo, at 5 µM",80.6% and 84.9%
same,inhibition,[5]; [20],1.48% and 7.37%
same,inhibition,[5]; [21],26.1% and 17.9%
same,inhibition,"[5]; single agent, at 5 µM",78.9% and 79.8%
same,inhibition,"[6]; BGB IC20 combo, at 0.005 µM",6.31% and 11.4%
same,inhibition,"[6]; BGB IC40 combo, at 0.005 µM",6.94% and 2.58%
same,inhibition,"[6]; BGB IC40 combo, at 0.05 µM",84.2% and 81%
same,inhibition,[6]; at 0.5 µM,-12.1% (inactive) and -33.8% (inactive)
same,inhibition,"[6]; cisplatin combo, at 0.05 µM",83.9% and 80.3%
same,inhibition,"[6]; cisplatin combo, at 0.5 µM",-1.65% and -31.4%
same,inhibition,"[6]; cisplatin combo, at 5 µM",-26.1% and -13.8%
same,inhibition,"[6]; measured here: 5 uM single agent, at 5 µM",-14% and -9.96%
same,inhibition,[7]; at 0.5 µM,30% (inactive) and 36% (inactive)
same,inhibition,[7]; [19],-28.7% and -30.1%
same,inhibition,[7]; [22],65% and 50%
same,inhibition,[7]; [23],97% and 96%
same,inhibition,[8]; at 0.5 µM,21% (inactive) and 24% (inactive)
same,inhibition,"[8]; measured here: with BGB IC20, at 0.5 µM",43.2% and 13.5%
same,inhibition,"[8]; measured here: with BGB IC20, at 5 µM",97.2% and 95.3%
same,inhibition,"[8]; measured here: with cisplatin IC20, at 0.5 µM",15.4% and 37.9%
same,inhibition,"[8]; measured here: with cisplatin IC20, at 5 µM",97.9% and 96.5%
same,inhibition,"[8]; single agent, at 5 µM",91.8% and 89.6%
same,inhibition,[9]; at 0.5 µM,-40.8% (inactive) and -34.5% (inactive)
same,inhibition,"[9]; measured here: combination with BGB at IC20, at 0.5 µM",-53.4% and -17.4%
same,inhibition,"[9]; measured here: combination with cisplatin at IC20, at 0.5 µM",-22.2% and -51.8%
same,inhibition,[10]; at 0.5 µM,19.9% (inactive) and 36% (inactive)
same,inhibition,"[10]; measured here: combo with BGB at IC20, at 0.5 µM",24.3% and 36.2%
same,inhibition,"[10]; measured here: combo with cisplatin at IC20, at 0.5 µM",28.3% and 50.6%
same,inhibition,[11]; at 0.5 µM,6.29% (inactive) and 20.9% (inactive)
same,inhibition,"[11]; measured here: inhibition with BGB combination, at 0.05 µM",-10.5% and -21.7%
same,inhibition,"[11]; measured here: inhibition with cisplatin combination, at 0.05 µM",-34.6% and -15.2%
same,inhibition,[12]; at 0.5 µM,19.4% (inactive) and 17.9% (inactive)
same,inhibition,[12]; [22],42.4% and 41%
same,inhibition,[12]; [23],91.1% and 92.2%
same,inhibition,[13]; at 0.5 µM,-0.59% (inactive) and 2.18% (inactive)
same,inhibition,"[13]; measured here: BGB combination, at 0.5 µM",-5.08% and -6.18%
same,inhibition,"[13]; measured here: BGB combination, at 5 µM",27.2% and 23.4%
same,inhibition,"[13]; measured here: cisplatin combination, at 0.5 µM",-7.52% and 1.65%
same,inhibition,"[13]; measured here: cisplatin combination, at 5 µM",37.2% and 38.6%
same,inhibition,"[14]; BGB combination, concentration series, at 5 µM",85.3% and 82.2%
same,inhibition,[14]; at 0.5 µM,1.02% (inactive) and 1.89% (inactive)
same,inhibition,"[14]; cisplatin combination, concentration series, at 5 µM",98.1% and 92.9%
same,inhibition,[15]; at 0.5 µM,-0.32% (inactive) and -2.77% (inactive)
same,inhibition,"[15]; measured here: combo with BGB IC20, at 0.5 µM",-0.373% and -1.39%
same,inhibition,"[15]; measured here: combo with cisplatin IC20, at 0.5 µM",-8.73% and -1.18%
same,inhibition,[16]; at 0.5 µM,39.6% (inactive) and 45% (inactive)
same,inhibition,"[16]; cisplatin combination, at 0.5 µM",58.4% and 61.5%
same,inhibition,"[16]; cisplatin combination, at 5 µM",87.7% and 92.4%
same,inhibition,"[16]; measured here: BGB IC40 combination 0.05 uM, at 0.05 µM",-24% and -23.6%
same,inhibition,"[16]; single agent, at 5 µM",65.3% and 57.1%
same,inhibition,[17]; at 0.5 µM,43.9% (inactive) and 41.5% (inactive)
same,inhibition,"[17]; cisplatin combo, at 5 µM",93.2% and 98.3%
same,inhibition,"[17]; measured here: BGB IC40 combination, at 0.05 µM",-7.17% and -21.6%
same,inhibition,[17]; [22],52.2% and 77.9%
same,inhibition,"[17]; single agent, at 5 µM",82.6% and 79%
same,inhibition,[18]; at 0.5 µM,45.6% (inactive) and 32.9% (inactive)
same,inhibition,[18]; [20],25.5% and 27%
same,inhibition,[18]; [21],54.9% and 35.9%
same,inhibition,"[18]; single agent, at 0.05 µM",-31.6% and 15.5%
same,inhibition,"[18]; single agent, at 5 µM",32.4% and 21.9%
